Results on 5 molecules are retold here after PubChem BioAssay.

Results filed as inconclusive are left out. Calls of active or inactive are those of the source.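 The calls were made as follows, unless noted: active = aptamer binding inhibition above 30%, about 3 SD of noise from non-fluorescent compounds; inactive = inhibition at or below 30%.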

The nature of experiment [1]: yeast TOR pathway RPL19A-GFP modulators, primary screen, cell-based, S. cerevisiae, multiplex flow cytometry (AID 1862; in the data active = percent of DMSO control GFP below about 86%;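 also: lower values mimic rapamycin by blocking the RPL19A rise seen in DMSO cells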). The note with it: S. cerevisiae RPL19A-GFP strain, flow cytometry fluorescence, 3 h; at 10 µM; stronger effect = lower value.
A short description of experiment [2]: modulators of MEP2-GFP levels in yeast, primary screen, S. cerevisiae, multiplex flow cytometry (AID 1867;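 active = GFP response, as percent of the DMSO control, above the screen-wide mean plus 3 SD, about 139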;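 also: median GFP channel fluorescence of barcode-gated MEP2-GFP cells measured by flow cytometry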). As to conditions: S. cerevisiae MEP2-GFP strain, 3 h, at 10 µM, stronger effect = higher value, 100% means same as DMSO wells.
Experiment [3] can be described thus: modulators of CIT2-GFP expression in yeast, primary screen, S. cerevisiae, GFP fusion, multiplex flow cytometry (AID 1870;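 active = percent response above a set limit, the screen-wide mean plus 3 SD, cut at about 130% in these data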;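 also: barcoded CIT2-GFP strain pooled with four other GFP strains with rapamycin as positive control; median GFP fluorescence per well over plate mean of DMSO wells so 100% = DMSO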). The note with it: 3 h, at 10 µM, stronger effect = higher value.
Experiment [4] is described as follows: modulators of LAP4-GFP expression in yeast, primary screen, S. cerevisiae, multiplex flow cytometry (AID 1873;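 active = GFP signal, as percent of the solvent control, above the screen mean plus 3 SD, about 149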). As to conditions: 3 h, at 10 µM, stronger effect = higher value.
The nature of experiment [5]: modulators of AGP1-GFP expression in yeast TOR pathway, primary screen, cell-based, multiplex flow cytometry, S. cerevisiae (AID 1887;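 active = GFP signal above the screen-wide mean plus 3 SD, that is over about 124.5% of the solvent control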;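 also: AGP1-GFP fusion strain of S. cerevisiae within a five-strain barcoded multiplex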). As to conditions: 3 h, at 10 µM, stronger effect = higher value.
A short description of experiment [6]: inhibitors of CD8+ T cell-vesicle binding, pilot screen, LFA-1/ICAM-1 modulator project, MLPCN validation set, flow cytometry (AID 2523;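 active = response below a set limit, under 55% cells CD8-positive and vesicle-bound, and CD8 cells' 90th-percentile brightness under 279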;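 as to vesicle binding response: mean PE anti-B7-1 fluorescence of CD8+ cells relative to row control; 100% = QL9-loaded vesicles with DMSO vehicle in the same plate row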). The note with it: 2C mouse CD8+ T cells, at 7 µM, stronger effect = lower value; double positive events: measured here: CD8+/vesicle+ event percentage.
The target of experiment [7] is Integrin beta-1 (Homo sapiens) + Integrin alpha-4 (Homo sapiens) (UniProt P13612+P05556). The experiment is described as follows: inhibition of HUTS-21 binding to VLA-4, pilot screen, VLA-4 allosteric modulator project, U937 cells, HUTS-21 mAb, flow cytometry, validation set (AID 2674;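 active = inhibition above 50%, about 3 SD of the validation set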;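 also: antibody binding induced by the VLA-4 ligand LDV present at three times its Kd; 0% = LDV ligand with antibody and no compound and 100% = antibody without LDV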). The note with it: HUTS-21 LIBS mAb binding, at 6.7 µM, stronger effect = higher value, binding induced by LDV ligand.
Chain of Integrin beta-1 (Homo sapiens) + Integrin alpha-4 (Homo sapiens) (P05556 whole entry, looked up): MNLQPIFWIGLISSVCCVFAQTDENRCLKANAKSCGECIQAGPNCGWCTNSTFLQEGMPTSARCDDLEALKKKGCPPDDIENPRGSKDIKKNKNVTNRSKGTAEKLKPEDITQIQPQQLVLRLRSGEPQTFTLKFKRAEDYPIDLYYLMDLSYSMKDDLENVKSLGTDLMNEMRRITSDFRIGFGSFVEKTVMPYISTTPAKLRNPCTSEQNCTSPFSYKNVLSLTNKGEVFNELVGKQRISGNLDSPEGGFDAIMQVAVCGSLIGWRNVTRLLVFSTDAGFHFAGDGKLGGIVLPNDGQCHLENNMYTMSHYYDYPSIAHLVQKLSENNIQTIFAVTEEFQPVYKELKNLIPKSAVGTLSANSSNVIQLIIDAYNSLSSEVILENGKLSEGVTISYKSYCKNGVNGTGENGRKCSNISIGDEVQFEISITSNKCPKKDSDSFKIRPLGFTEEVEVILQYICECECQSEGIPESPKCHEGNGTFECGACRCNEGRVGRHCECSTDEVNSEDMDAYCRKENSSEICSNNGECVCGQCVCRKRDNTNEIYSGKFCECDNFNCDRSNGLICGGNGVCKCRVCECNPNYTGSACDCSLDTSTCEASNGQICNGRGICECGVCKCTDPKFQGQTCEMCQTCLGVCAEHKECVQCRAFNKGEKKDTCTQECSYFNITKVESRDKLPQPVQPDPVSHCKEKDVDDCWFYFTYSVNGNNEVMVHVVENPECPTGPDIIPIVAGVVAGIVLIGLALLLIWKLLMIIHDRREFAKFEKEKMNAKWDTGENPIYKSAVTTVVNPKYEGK
Chain of Integrin beta-1 (Homo sapiens) + Integrin alpha-4 (Homo sapiens) (P13612 whole entry, looked up): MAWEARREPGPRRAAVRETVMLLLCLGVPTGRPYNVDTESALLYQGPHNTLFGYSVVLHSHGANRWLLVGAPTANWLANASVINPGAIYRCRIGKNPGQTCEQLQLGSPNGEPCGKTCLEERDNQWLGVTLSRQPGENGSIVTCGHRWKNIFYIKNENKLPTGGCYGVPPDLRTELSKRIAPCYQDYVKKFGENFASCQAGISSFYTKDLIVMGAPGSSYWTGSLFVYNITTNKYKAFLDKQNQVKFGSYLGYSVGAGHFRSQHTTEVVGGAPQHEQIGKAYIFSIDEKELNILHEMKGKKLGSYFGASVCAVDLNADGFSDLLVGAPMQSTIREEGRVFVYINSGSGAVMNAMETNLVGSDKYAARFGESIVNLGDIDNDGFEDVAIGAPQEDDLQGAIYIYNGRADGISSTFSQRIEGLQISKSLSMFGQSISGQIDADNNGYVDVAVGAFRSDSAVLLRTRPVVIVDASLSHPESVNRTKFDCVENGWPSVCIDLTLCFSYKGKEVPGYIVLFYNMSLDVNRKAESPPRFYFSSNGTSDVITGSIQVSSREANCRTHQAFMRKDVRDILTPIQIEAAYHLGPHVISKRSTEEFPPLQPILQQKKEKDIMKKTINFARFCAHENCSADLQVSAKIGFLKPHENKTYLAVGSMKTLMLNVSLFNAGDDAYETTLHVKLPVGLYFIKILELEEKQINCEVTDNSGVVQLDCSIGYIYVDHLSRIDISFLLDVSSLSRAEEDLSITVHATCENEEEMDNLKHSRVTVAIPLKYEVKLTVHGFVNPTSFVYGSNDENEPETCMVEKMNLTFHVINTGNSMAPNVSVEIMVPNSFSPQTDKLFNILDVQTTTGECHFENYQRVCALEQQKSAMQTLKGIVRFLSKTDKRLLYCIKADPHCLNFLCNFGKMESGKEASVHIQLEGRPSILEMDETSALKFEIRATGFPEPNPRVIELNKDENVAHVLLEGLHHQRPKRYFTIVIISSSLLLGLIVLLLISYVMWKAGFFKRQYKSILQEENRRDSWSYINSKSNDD

Experiment [8] is described as follows: superoxide lowering in aged yeast cells, pilot screen, validation compound set (AID 2706;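 active = superoxide response below 65% of plate, a cut near 3 SD across the whole screen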;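 also: yeast exposed to compound for one week at 30 degrees C before staining; 100% = mean of all compound wells on the same plate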). The note with it: S. cerevisiae aging, superoxide DHE fluorescence; at 10 µM; stronger effect = lower value.
The target in experiment [9] is Beta-adrenergic receptor kinase 1 (Homo sapiens) (UniProt P25098). The experiment can be described thus: GRK2 binders displacing RNA aptamer, biochemical, validation, human GRK2, bead flow cytometry (AID 488806). As to conditions: bead-bound GRK2, FAM-aptamer displacement, at 10 µM, stronger effect = higher value.
Chain of Beta-adrenergic receptor kinase 1 (Homo sapiens) (P25098 whole entry, looked up): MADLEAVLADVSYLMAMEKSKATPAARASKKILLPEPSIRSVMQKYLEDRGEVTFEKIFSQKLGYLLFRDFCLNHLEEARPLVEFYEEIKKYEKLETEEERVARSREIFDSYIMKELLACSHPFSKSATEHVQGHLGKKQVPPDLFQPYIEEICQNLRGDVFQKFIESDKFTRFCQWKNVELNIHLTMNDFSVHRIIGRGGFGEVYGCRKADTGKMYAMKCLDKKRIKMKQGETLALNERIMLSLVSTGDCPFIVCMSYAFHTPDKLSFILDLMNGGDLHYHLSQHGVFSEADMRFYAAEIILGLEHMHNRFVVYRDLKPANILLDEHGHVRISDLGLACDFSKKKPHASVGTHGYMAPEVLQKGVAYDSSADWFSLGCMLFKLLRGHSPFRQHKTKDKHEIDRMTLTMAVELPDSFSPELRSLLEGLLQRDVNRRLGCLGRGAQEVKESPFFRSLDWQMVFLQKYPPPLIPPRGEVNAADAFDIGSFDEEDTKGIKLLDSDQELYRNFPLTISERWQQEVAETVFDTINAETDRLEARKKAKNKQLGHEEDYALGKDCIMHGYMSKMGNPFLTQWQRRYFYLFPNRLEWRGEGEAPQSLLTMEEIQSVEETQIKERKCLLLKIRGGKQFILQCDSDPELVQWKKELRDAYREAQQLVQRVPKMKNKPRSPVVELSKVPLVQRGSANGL
For experiment [10], the target named is Beta-2 adrenergic receptor (Homo sapiens) (UniProt P07550). The experiment is described as follows: beta2AR agonists driving receptor internalization, pilot screen, cell-based, FAP fluorogen, flow cytometry, validation set (AID 504459;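 active = percent response above 42, roughly 3 SD of non-fluorescent test compounds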;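 also: agonist-driven loss of surface beta2AR via internalization measured by FAP dye flow cytometry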). The note with it: Am2.2-beta2AR cells, FAP surface receptor flow cytometry; at 10 µM; stronger effect = higher value.
Chain of Beta-2 adrenergic receptor (Homo sapiens) (P07550 whole entry, looked up): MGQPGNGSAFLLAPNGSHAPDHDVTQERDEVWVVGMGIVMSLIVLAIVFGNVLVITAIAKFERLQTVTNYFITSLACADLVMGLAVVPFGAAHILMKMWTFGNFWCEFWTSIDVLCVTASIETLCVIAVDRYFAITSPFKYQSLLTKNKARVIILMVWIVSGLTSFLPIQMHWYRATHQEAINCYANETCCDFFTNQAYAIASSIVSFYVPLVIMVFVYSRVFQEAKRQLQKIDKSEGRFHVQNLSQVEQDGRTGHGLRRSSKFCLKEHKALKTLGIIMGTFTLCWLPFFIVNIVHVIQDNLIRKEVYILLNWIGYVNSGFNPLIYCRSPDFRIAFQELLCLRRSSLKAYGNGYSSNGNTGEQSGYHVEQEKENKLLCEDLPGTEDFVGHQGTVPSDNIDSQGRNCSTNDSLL
For experiment [11], the target named is AP-2 complex subunit beta (Homo sapiens) (UniProt P63010). The experiment can be described thus: inhibitors of arrestin peptide binding to AP2, pilot screen, biochemical, validation set, GST-AP2 beads, flow cytometry (AID 504541;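 active = inhibition above 54%, about 3 SD of non-fluorescent compounds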;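 also: AP2 carries R879A mutation and is captured from E. coli lysate; bead-bound FITC arrestin peptide fluorescence measuring arrestin peptide binding to AP2; 0% = DMSO wells and 100% = excess unlabeled arrestin peptide control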). As to conditions: FITC arrestin peptide, at 10 µM, stronger effect = higher value, AP2 beta2 appendage fragment, R879A mutant.
Chain of AP-2 complex subunit beta (Homo sapiens) (P63010 whole entry, looked up, the tested form may be a part, one chain of several): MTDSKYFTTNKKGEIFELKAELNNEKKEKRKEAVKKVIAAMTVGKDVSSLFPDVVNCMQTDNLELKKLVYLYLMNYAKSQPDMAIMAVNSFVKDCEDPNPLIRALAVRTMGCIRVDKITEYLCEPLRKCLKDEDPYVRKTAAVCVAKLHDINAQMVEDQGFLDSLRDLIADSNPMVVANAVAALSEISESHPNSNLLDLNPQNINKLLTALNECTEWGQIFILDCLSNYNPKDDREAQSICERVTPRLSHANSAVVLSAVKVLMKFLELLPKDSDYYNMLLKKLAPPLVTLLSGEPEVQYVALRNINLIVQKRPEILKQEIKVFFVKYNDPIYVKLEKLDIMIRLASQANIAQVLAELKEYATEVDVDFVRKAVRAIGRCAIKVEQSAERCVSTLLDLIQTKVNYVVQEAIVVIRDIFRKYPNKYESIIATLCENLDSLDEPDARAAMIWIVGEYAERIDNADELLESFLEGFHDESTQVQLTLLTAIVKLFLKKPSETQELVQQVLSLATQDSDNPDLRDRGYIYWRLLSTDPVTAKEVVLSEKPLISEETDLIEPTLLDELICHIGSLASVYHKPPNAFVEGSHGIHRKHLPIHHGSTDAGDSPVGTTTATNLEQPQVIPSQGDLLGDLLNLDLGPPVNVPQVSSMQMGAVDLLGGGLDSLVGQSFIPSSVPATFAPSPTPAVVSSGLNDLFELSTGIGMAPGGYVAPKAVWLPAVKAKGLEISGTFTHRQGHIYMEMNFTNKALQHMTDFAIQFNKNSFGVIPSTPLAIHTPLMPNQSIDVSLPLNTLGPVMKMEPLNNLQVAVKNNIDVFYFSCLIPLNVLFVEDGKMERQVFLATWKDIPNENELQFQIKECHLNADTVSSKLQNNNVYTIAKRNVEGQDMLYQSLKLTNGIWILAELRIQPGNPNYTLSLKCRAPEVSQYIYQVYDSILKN
Experiment [12] in a line: yeast V-ATPase proton transport modulators, S. cerevisiae, pHLuorin, HTS validation (AID 504600; in the data active = response above about 15%;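 also: plate controls were DMSO for no effect and reference compound for full effect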). The note with it: S. cerevisiae pHLuorin cytosolic pH, at 10 µM, stronger effect = higher value.
Experiment [13] relates to anti-desmoglein-3 scFv antibody binding to human DSG3. The experiment is described as follows: inhibitors of anti-DSG3 scFv binding to DSG3, pilot screen, biochemical, validation compound set, bead-based, flow cytometry (AID 588368;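 active = binding below the plate cutoff, the plate median minus 3 SD, with a reading above zero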;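 also: signal is the median channel fluorescence of bead-bound GFP antibody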). As to conditions: Protein G beads, DSG3-Fc, scFv-GFP binding, at 10 µM, stronger effect = lower value.
The nature of experiment [14]: inhibitors of fungal efflux pumps CDR1, CDR2, MDR1, pilot screen, validation compound set, multiplex, phenotypic (AID 588506;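 active = efflux inhibition above 0.42, the validation set average plus 4 SD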;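 also: Nile Red retained in cells so higher fluorescence means more efflux inhibition; 0 = negative control wells and 1 = enniatin B 25 µM full block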). The note with it: S. cerevisiae pump-expressing triplex, Nile Red efflux flow cytometry; at 10 µM; stronger effect = higher value; the pumps come from Candida albicans.
Experiment [15] addresses ATP-binding cassette sub-family B member 6 (Homo sapiens) (UniProt Q9NP58). The experiment can be described thus: ABCB6 transporter inhibitors, pilot screen, K562-ABCB6 cells, flow cytometry, validation set (AID 588550;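 active = inhibition above the screen-wide mean plus 3 SD, about 51%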;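 also: 0% = DMSO wells and 100% = benzethonium chloride 70 µM positive control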). As to conditions: K562-ABCB6 porphyrin accumulation, 1 h, at 10 µM, stronger effect = higher value.
A short description of experiment [16]: promoters of myeloid differentiation in arrested cells, primary screen, cell-based, GFP/MAC1 double positive, flow cytometry, validation set (AID 588685;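 active = differentiation response of at least 50%, scaled between solvent and reference control, from cells with both markers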;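 also: compound exposure lasts four days before antibody staining and flow analysis; 0% = DMSO wells and 100% = 5 µM fulvestrant positive control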). As to conditions: ER-HoxA9 marrow cells, stronger effect = higher value, normalized: vehicle 0, fulvestrant 100.

Chain of ATP-binding cassette sub-family B member 6 (Homo sapiens) (Q9NP58 whole entry, looked up): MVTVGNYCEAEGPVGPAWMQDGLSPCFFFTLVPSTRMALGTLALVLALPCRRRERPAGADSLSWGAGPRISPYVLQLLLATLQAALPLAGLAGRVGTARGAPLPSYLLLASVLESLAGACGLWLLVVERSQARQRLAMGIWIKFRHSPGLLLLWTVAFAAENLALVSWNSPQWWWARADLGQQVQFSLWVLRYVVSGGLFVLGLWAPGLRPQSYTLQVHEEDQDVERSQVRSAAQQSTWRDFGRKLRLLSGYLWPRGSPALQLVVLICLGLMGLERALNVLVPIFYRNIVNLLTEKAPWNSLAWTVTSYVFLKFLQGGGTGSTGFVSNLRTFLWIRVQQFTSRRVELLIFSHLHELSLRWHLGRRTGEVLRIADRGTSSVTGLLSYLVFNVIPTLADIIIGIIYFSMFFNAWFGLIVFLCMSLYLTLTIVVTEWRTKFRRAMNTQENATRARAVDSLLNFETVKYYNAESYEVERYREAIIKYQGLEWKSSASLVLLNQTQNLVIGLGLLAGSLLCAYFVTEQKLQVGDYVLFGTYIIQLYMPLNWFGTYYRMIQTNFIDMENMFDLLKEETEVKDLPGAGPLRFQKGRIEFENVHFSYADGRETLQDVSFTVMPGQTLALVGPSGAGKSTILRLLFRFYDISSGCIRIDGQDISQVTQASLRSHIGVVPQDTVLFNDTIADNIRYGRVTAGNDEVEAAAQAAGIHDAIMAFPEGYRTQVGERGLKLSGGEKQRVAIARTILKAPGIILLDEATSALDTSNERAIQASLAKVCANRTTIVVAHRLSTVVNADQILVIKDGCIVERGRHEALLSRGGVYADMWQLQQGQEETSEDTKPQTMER

Take `O=C(NC(=S)N1CCCCC1)c1cccnc1`: the percent of DMSO control GFP in experiment [1] is 102% (inactive). Further, the figures for the GFP response vs DMSO in experiment [2] and in experiment [4] were 95.1% (inactive) and 108% (inactive), respectively. The percent response of DMSO control in experiment [3] is 97.8% (inactive). For the same molecule, the GFP response, % of DMSO in experiment [5] is 99.4% (inactive). The double positive events in experiment [6] worked out at 60.8%. Also, in experiment [6], the vesicle binding response is 95.6% (inactive). The inhibition in experiment [7] is 11% (inactive); in [11] it was -15.4% (inactive); in experiment [15], -15% (inactive). Also, the superoxide response (% of plate) in experiment [8] was 89.9% (inactive). Further, the aptamer binding inhibition in experiment [9] was -3% (inactive). The response was -0.16% (inactive) in [10] and -2.13% (inactive) in experiment [12]. Further, the binding (% of control) in experiment [13] is 93.3% (inactive). For the same molecule, in experiment [14], the efflux inhibition (fraction of control) was -0.07 (inactive). In experiment [16], the differentiation response was 21.8% (inactive).
Consider `COc1ccc(NC(=S)N2CCN(CCN3C(=O)c4cccc5cccc(c45)C3=O)CC2)cc1`, for which, in [1], the percent of DMSO control GFP is 101% (inactive). Also, the figures for the GFP response vs DMSO in experiment [2] and in [4] were 129% (inactive) and 90.2% (inactive), respectively. Besides, the percent response of DMSO control in [3] was 104% (inactive). The GFP response, % of DMSO in [5] was 91.9% (inactive). The molecule also had a double positive events in [6] of 59.1%. Besides, the vesicle binding response in experiment [6] was 31.6% (inactive). Moreover, the inhibition in experiment [7] is -6.15% (inactive); in [11] it was 24.4% (inactive); in experiment [15], 9% (inactive). Further, the superoxide response (% of plate) in experiment [8] is 86.5% (inactive). Besides, the aptamer binding inhibition in experiment [9] was 0% (inactive). Besides, the response in experiment [10] is -4.94% (inactive); in experiment [12], -0.62% (inactive). For the same molecule, the binding (% of control) in experiment [13] was 105% (inactive). Besides, the efflux inhibition (fraction of control) in [14] is 0.34 (inactive). For the same molecule, the differentiation response in experiment [16] was 18% (inactive).
Regarding `CC12CCC(C(=O)NNc3ccccc3)(C(=O)C1=O)C2(C)C` (stereo not given), the percent of DMSO control GFP in experiment [1] was 104% (inactive). Also, the GFP response vs DMSO was 97.4% (inactive) in experiment [2] and 94.8% (inactive) in [4]. Besides, the percent response of DMSO control in [3] was 102% (inactive). In addition, the GFP response, % of DMSO in experiment [5] was 100% (inactive). The molecule also showed a double positive events in experiment [6] of 62%. Further, in experiment [6], the vesicle binding response was 217% (inactive). Further, the inhibition is -30.5% (inactive) in [7], 19.1% (inactive) in experiment [11] and -14% (inactive) in experiment [15]. For the same molecule, in experiment [8], the superoxide response (% of plate) was 105% (inactive). In addition, the aptamer binding inhibition in [9] was 8% (inactive). The response is -5.89% (inactive) in experiment [10] and -0.25% (inactive) in experiment [12]. Moreover, the binding (% of control) in experiment [13] is 101% (inactive). Besides, the efflux inhibition (fraction of control) in experiment [14] was -0.03 (inactive). Also, the differentiation response in experiment [16] was 15.2% (inactive).
As for `C=CCC1(O)C(=O)N2C(=C1C(=O)N1CCOCC1)c1ccccc1CC2(C)C` (stereo not given), the percent of DMSO control GFP in experiment [1] was 99.4% (inactive). The GFP response vs DMSO in [2] was 108% (inactive); in experiment [4] it was 95.3% (inactive). The percent response of DMSO control in experiment [3] is 101% (inactive). Further, the GFP response, % of DMSO in experiment [5] is 99.9% (inactive). In experiment [6], this molecule yielded a double positive events of 55.4%. Moreover, in experiment [6], the vesicle binding response was 38.1% (inactive). The inhibition in [7] is -2.53% (inactive); in [11] it was 23.5% (inactive); in [15] it was -7% (inactive). In addition, the superoxide response (% of plate) in [8] is 111% (inactive). Besides, in experiment [9], the aptamer binding inhibition was 1% (inactive). The response is -4.96% (inactive) in experiment [10] and -6.09% (inactive) in experiment [12]. The binding (% of control) in [13] is 95.5% (inactive). In experiment [14], the efflux inhibition (fraction of control) was 0.24 (inactive). In [16], the differentiation response was 0.24% (inactive).
On to `O=C(/C=C/c1ccccc1)NCC1(c2ccccc2)CCOCC1`, for which, in experiment [1], the percent of DMSO control GFP is 101% (inactive). Further, the values for the GFP response vs DMSO in [2] and in [4] were 104% (inactive) and 117% (inactive), respectively. Further, in experiment [3], the percent response of DMSO control was 101% (inactive). For the same molecule, in experiment [5], the GFP response, % of DMSO is 103% (inactive). In addition, the double positive events in experiment [6] was determined as 64.3%. The vesicle binding response in [6] was 255% (inactive). Further, the inhibition is -18.2% (inactive) in [7], 63.9% (active) in experiment [11] and 3% (inactive) in [15]. The superoxide response (% of plate) in experiment [8] is 99.2% (inactive). Besides, in experiment [9], the aptamer binding inhibition is -1% (inactive). Further, the response is -8.35% (inactive) in [10] and -9.57% (inactive) in experiment [12]. Moreover, in experiment [13], the binding (% of control) was 97% (inactive). Also, the efflux inhibition (fraction of control) in experiment [14] is -0.21 (inactive). Besides, the differentiation response in [16] was -15.2% (inactive).
